High-throughput results from PubChem BioAssay.
Shown is part of a subset that was picked to be rich in hits.
nsP2pro inh = Primary qHTS for inhibitors of NSP2Pro chikungunya virus (CHIKV); Polyprotein P1234 (Chikungunya virus (strain S27-African prototype)), Q8JUX6; FRET peptide cleavage, nsP2pro, fluorescence 1 h; Potency, µM (series often up to 24.9 µM), for the others: at the top dose activity change, negative = inhibition, actives largely listed as inhibitors; hit rate 1.1% among 31,000; AID 1964107, 2024; also: nearly all actives have a fitted effect of over 60% in size
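Enzyme 150 nM, substrate 2.5 uM (both final); Tris-HCl 10 mM pH 8.0 + 0.01% Tween 20; cpd up to 25 uM, 7 pts; 15 min preinc., 1 h RT; fluorescence ex 525/em 598.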
nsP2 cell sec = Secondary cell base assay for inhibitors of NSP2Pro Chikungunya virus (CHIKV); shares compounds with nsP2pro inh; Potency, µM (highest dose often 51.1 µM), for inactives: at the highest dose activity change, negative = inhibition, usual class: inhibitors; AID 1964100, 2024; hit rate 10% among 450; cell-based CHIKV nsP2 protease reporter assay; also: nearly all actives have a fitted effect of over 70% in size
NSP2 full ctr = Selectivity profile for inhibitors of NSP2Pro chikungunya virus (CHIKV): Full length NSP2 enzyme counterscreen (CHIKV-NSP2). shares compounds with nsP2pro inh. Full-length CHIKV NSP2 protease enzymatic counterscreen. Potency, µM (series often up to 50.7 µM), without a hit: at the highest dose activity change, negative = inhibition, usual class: inhibitors. hit rate 39% among 410. AID 1964101, 2024; also: nearly all actives have a fitted effect of over 65% in size
Furin counterscr = Selectivity profile for inhibitors of NSP2Pro chikungunya virus (CHIKV): Human furin counterscreen | Potency, µM (titrated, usually from 50.6 µM), without a hit: top-dose activity change, negative = inhibition, hits mostly inhibitors | shares compounds with nsP2pro inh | hit rate 6% among 410 | Recombinant human furin enzymatic counterscreen, fluorogenic substrate
Target sequence (P09958 whole entry, looked up): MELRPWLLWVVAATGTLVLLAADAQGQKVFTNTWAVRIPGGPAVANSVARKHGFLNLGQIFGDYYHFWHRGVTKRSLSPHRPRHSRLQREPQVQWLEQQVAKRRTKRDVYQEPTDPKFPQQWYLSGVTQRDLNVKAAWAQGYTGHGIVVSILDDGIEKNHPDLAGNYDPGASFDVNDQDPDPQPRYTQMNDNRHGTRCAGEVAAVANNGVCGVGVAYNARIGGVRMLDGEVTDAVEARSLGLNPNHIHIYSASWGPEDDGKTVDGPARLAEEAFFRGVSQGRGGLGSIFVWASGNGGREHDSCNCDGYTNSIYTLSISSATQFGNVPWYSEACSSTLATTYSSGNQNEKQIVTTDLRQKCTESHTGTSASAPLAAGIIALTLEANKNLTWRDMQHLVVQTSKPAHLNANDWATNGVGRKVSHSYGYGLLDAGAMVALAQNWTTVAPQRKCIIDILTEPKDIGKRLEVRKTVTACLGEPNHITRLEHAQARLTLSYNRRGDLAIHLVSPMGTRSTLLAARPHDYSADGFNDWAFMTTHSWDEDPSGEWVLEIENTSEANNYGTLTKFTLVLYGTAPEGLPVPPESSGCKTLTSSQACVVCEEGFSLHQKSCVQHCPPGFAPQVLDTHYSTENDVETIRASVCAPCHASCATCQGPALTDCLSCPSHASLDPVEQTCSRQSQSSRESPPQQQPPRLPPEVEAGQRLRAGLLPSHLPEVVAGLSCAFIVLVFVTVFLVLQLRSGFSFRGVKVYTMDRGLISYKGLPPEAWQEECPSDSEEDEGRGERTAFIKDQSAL
nsP2 NS23 pep = Selectivity profile for inhibitors of NSP2Pro chikungunya virus (CHIKV): Endogenous NS2/3 peptide Counterscreen; shares compounds with nsP2pro inh; Purified CHIKV nsP2 protease, endogenous NS2/3 peptide cleavage; Potency, µM (doses to about 51 µM), inactives show top-dose activity change, negative = inhibition, hits mostly inhibitors; hit rate 34% among 410; also: nearly all actives have a fitted effect of over 55% in size
Papain counter = Selectivity profile for inhibitors of NSP2Pro chikungunya virus (CHIKV): Papain Counterscreen. shares compounds with nsP2pro inh. purified papain protease activity, enzymatic inhibition. Potency, µM (doses to about 51 µM), for the others: top-dose activity change, negative = inhibition, hits mostly inhibitors. hit rate 5% among 410. AID 1964104, 2024
nsP2pro confirm = Confirmatory qHTS for inhibitors of NSP2Pro chikungunya virus (CHIKV); Potency, µM (top dose mostly 25.5 µM), for the others: at the highest dose activity change, negative = inhibition, most hits filed as inhibitors; shares compounds with nsP2pro inh; hit rate 43% among 410; CHIKV nsP2 protease enzymatic activity, qHTS; AID 1964105, 2024; also: nearly all actives have a fitted effect of over 75% in size
HCV NS3 4A cs = Selectivity profile for inhibitors of NSP2Pro chikungunya virus (CHIKV): NS34A-HCV Counterscreen; AID 1964106, 2024; shares compounds with nsP2pro inh; HCV NS3/4A protease biochemical counterscreen; hit rate 20% among 410; Potency, µM (series often up to 50.9 µM), hits mostly inhibitors; also: nearly all actives have a fitted effect of over 55% in size
Active calls of the source: *; i = inactive; ? = inconclusive; [ ] = remark or other dose. Calls follow the shape of the full dose curve. % is scaled to controls: 0 for no effect and ±100 for the full control effect; potency is read from the fitted curve at half-maximal effect.

SMILES	nsP2pro inh	others
COc1ccc2ccccc2c1CN(C)CC(=O)Nc1ccc(N2CCOCC2)cc1	-8%
CNCCN1CCC(OCc2ccccc2)CC1	1%
O=C(Nc1ccc(N2CCN(c3ccc(F)cc3)CC2)c(C(=O)O)c1)c1cccs1	?	nsP2 cell sec=36%;NSP2 full ctr=5.2µM*;Furin counterscr=-17%;nsP2 NS23 pep=13µM*;Papain counter=-3%;nsP2pro confirm=8µM*;HCV NS3 4A cs=4.1µM*
O=C(O)C(S)C(S)C(=O)O (stereo not drawn)	8.8µM*	nsP2 cell sec=3%;NSP2 full ctr=?;Furin counterscr=-9%;nsP2 NS23 pep=?;Papain counter=?;nsP2pro confirm=?;HCV NS3 4A cs=i
CCCNC(=O)N[C@@H]1CCC[C@@H](C(=O)NCc2cc(C)on2)CC(=O)N(C)C1	28%[39.2 µM]
CC1=C(C)C(=O)C(CC[C@](C)(O)CCC[C@H](C)CCC[C@H](C)CCCC(C)C)=C(C)C1=O	-7%
Cc1cc(CCCOc2c(C)cc(-c3noc(C(F)(F)F)n3)cc2C)on1	?	nsP2 cell sec=-7%;NSP2 full ctr=21%;Furin counterscr=-17%;nsP2 NS23 pep=0%;Papain counter=-9%;nsP2pro confirm=-14%;HCV NS3 4A cs=i
NC(=O)c1ccc(Cc2c(-c3cccc(-c4ccccc4)c3)[nH]n(-c3nc(C(=O)O)cs3)c2=O)cc1	i
CC1(CCOC2OC(CO)C(O)C(O)C2O)CCC23OC2(C1)C(O)CC1C(C)(C(=O)O)CCCC13C (stereo not drawn)	-15%[10 µM]
CN(CC(O)CO)C(=O)c1c(I)c(NC(=O)C(CO)CO)c(I)c(C(=O)N(C)CC(O)CO)c1I (stereo not drawn)	-7%
COCCCNC(=O)c1ccc2nnc(Cc3ccc(Cl)cc3)n2c1	1%[39.2 µM]
O=C(c1cccs1)c1nonc1C(=O)c1cccs1	i
CC(C)(C)[C@H](NC(=O)C(F)(F)F)C(=O)N1C[C@H]2[C@@H]([C@H]1C(=O)N[C@H](C#N)C[C@@H]1CCNC1=O)C2(C)C	-6%
CN(C)S(=O)(=O)N1CCc2nn(C)c(=O)n2CC1	-23%
O=c1c(NS(=O)(=O)Cc2ccccc2)ccc2n1C[C@H]1C[C@@H]2CN(S(=O)(=O)c2ccccc2)C1	?	nsP2 cell sec=6%;NSP2 full ctr=?;Furin counterscr=-5%;nsP2 NS23 pep=?;Papain counter=-3%;nsP2pro confirm=?;HCV NS3 4A cs=?
COc1ccc2c(C(=O)c3ccc(Cl)cc3)c(C)n(CC(=O)O)c2c1	-18%
Cc1ccc(NS(=O)(=O)c2ccc(C(=O)Nc3nc(-c4ccccc4)cs3)cc2)cc1	-9%
COc1ccccc1Oc1c(NS(=O)(=O)c2ccc(C)cn2)nc(-c2ccncc2)nc1OC	-14%
CC(=O)OC1C(O)C2C(C)C3=CC(=O)OC3(O)CC2C2(C)CCCC(C)(CO)C12 (stereo not drawn)	-3%[10 µM]
Cc1ccsc1CN1CCc2nc(N3CCN(c4ccccc4F)CC3)ncc2C1	-20%
CN1CCN(c2ncc3c(n2)CCN(Cc2ccc(Br)s2)C3)CC1	?	nsP2 cell sec=?;NSP2 full ctr=18µM*;Furin counterscr=-9%;nsP2 NS23 pep=?;Papain counter=5%;nsP2pro confirm=?;HCV NS3 4A cs=12µM*
O=C(Nc1cnc(N2CCC(N3CCCCC3)CC2)c(C(=O)O)c1)c1ccc(Br)cc1	4µM*	nsP2 cell sec=-2%;NSP2 full ctr=4.1µM*;Furin counterscr=?;nsP2 NS23 pep=16µM*;Papain counter=-7%;nsP2pro confirm=8µM*;HCV NS3 4A cs=4.1µM*
CNC(=O)C1=C(C)NC(Nc2nc3ccccc3o2)=NC1c1[nH]ncc1Cl (stereo not drawn)	-16%
CN(CC1CCOCC1)S(=O)(=O)c1ccc(Cl)s1	0%
CC(=O)NCC(=O)N1CCC(c2cc(-c3ccc(F)cc3)n[nH]2)CC1	i
SMILES	nsP2pro inh	others
Cc1ccnc(NC(=S)N2CCNCC2)c1	3%
CCC1CCCCN1C(=O)c1nn(-c2ccc(OC)cc2)c(=O)c2c1c1ccccc1n2C (stereo not drawn)	-15%
CC(=O)Nc1sc2c(c1-c1ccc3nc[nH]c3c1)CCNC2	i
COC(=O)c1ccc([C@H]2c3[nH]c4ccccc4c3C[C@@H](C(=O)OC)N2C(=O)CCl)cc1	-5%
COc1cc(N2CCN(C(C)=O)CC2)ccc1Nc1ncc(Cl)c(Nc2ccc(N3CCN(C(C)=O)CC3)cc2OC)n1	63%
CCC(c1cccs1)N1C(=O)[C@H]2CN(S(=O)(=O)c3ccccc3F)C[C@H]2C1=O (stereo partly drawn)	5%
CCOC(=O)[C@H](CCc1ccccc1)N[C@@H](C)C(=O)N1CCC[C@H]1C(=O)O	3%
O=C(Nc1cccc(NC(=O)c2ccc(Br)o2)c1)c1ccccc1	-11%
CC#CC(=O)N1CC[C@@H](n2c(=O)n(-c3ccc(Oc4ccccc4)cc3)c3c(N)ncnc32)C1	-2%
COc1ccnc(NC(=S)N2CCN(c3cc(C(F)(F)F)cc(C(F)(F)F)c3)CC2)c1	i
CC1CC(=O)[C@]2(O)C(C(=O)OCCc3ccc(O)c(O)c3)=CO[C@@H](O[C@@H]3O[C@H](CO)[C@@H](O)[C@H](O)[C@H]3O)[C@H]12 (stereo partly drawn)	3.8µM*	nsP2 cell sec=-6%[17.6 µM];NSP2 full ctr=10%[17.3 µM];Furin counterscr=-7%[17.3 µM];nsP2 NS23 pep=-15%[17.2 µM];Papain counter=-1%[17.2 µM];nsP2pro confirm=?;HCV NS3 4A cs=4µM*
CC(=O)NCCCC(=O)N1CCC2(CC1)CN(S(C)(=O)=O)Cc1ccccc1O2	-16%
Cc1cc(C(=O)N2CCC(OCCOc3ccc(F)cc3)CC2)nn1C	-6%
